Bioassay records as filed in PubChem.
This is a sample that favours compounds with a hit; in the whole collection about 2.7% have one here.
Nrf2 ARE act = Nrf2 pathway activation. AREc32 ARE-luciferase reporter (MCF7-derived line), luminescence, 24 h. Potency, µM (doses to about 46.1 µM), for inactives: at the highest dose activation, actives largely listed as activators. 410,000 compounds, 0.31% hits. AID 624171; further: potency means the concentration at half of the fitted maximal effect; % of control where 0% means no effect; nearly all actives have a fitted effect of over 65% in size
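For detection, Steady-Glo was added and plates sat 30 min at RT; before that, AREc32_Fluc cells grown overnight in OPTI-MEM/5% FBS had been treated with 23 nL compound for 24 hr at 37 deg C.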
12-LOX inh = inhibitors of human 12S-lipoxygenase ALOX12 | P18054 | purified 12hLO, xylenol orange hydroperoxide absorbance | Potency, µM (top dose mostly 108 µM), for inactives: top-dose activity change, negative = inhibition, actives largely listed as inhibitors | 580,000 compounds, 1.1% hits; further: potency means the concentration at half of the fitted maximal effect; on the % scale 0 is the no-effect control and ±100 the full control effect
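Purified human 12hLO at 150 nM in 25 mM Hepes, 0.01% Triton X-100, pH 7.0, preincubated 15 min at room temperature with compound. Reaction started with 40 uM arachidonic acid, 30 min at room temperature. Hydroperoxide measured by Fe-xylenol orange, 573/405 nm absorbance ratio.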
Nrf2 inh = inhibitors of Nrf2 signaling; A549 ARE-Fluc reporter, luciferase luminescence, 18-24 h; AID 504444; 360,000 compounds, 2.1% hits; Potency, µM (doses to about 46 µM), for the others: at the top dose activity change, negative = inhibition, hits mostly inhibitors; further: potency means the concentration at half of the fitted maximal effect; on the % scale 0 is the no-effect control and ±100 the full control effect; nearly all actives have a fitted effect of over 60% in size
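Two sequential reads on A549 ARE_Fluc cells exposed to compound for 18-24 h: a CellTiter-Fluor fluorescence read for viability, then a luciferase luminescence read for Nrf2/ARE activity.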
LDHA block = blocks human lactate dehydrogenase A; P00338; activity change, % (values are at about 110 or 230 µM); 480,000 compounds, 0.15% hits; purified LDHA, NADH/diaphorase-resazurin fluorescence; active compounds read low; in the data active means activity change below about -30%; inconclusive means mostly about -25% to -30%;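 further: plate controls were DMSO wells for no effect and wells without enzyme for full effect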
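Remaining NADH was detected by diaphorase (0.133 mg/mL) converting 37 µM resazurin to fluorescent resorufin, read at 0 and 20 minutes. The preceding 5-minute room-temperature reaction used 2 nM LDHA, 0.2 mM sodium pyruvate and 0.06 mM NADH at pH 7.4.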
ERG-DNA inh = inhibitors of human ERG Ets domain-DNA interaction. P11308. fluorescence polarization, His-ERG Ets domain / labelled DNA. Potency, µM (series often up to 76.9 µM), without a hit: at the highest dose FP activity, negative = inhibition, usual class: inhibitors. 370,000 compounds, 0.028% hits. AID 624246; active means well fitted inhibition curve with a large enough effect in the polarisation, with a control signal flat; inconclusive means small, poorly fitted or top-dose-only effect, or effect the other way, or a change in a side signal; inactive means no such curve, though single readings can be large or run the other way; the % refers to the polarisation;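 further: polarization taken with two DNA probes labelled with fluorescein and Texas red; potency means the concentration at half of the fitted maximal effect; % of control where 0% means no effect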
Target sequence (P11308 whole entry, looked up, the tested form may be a part): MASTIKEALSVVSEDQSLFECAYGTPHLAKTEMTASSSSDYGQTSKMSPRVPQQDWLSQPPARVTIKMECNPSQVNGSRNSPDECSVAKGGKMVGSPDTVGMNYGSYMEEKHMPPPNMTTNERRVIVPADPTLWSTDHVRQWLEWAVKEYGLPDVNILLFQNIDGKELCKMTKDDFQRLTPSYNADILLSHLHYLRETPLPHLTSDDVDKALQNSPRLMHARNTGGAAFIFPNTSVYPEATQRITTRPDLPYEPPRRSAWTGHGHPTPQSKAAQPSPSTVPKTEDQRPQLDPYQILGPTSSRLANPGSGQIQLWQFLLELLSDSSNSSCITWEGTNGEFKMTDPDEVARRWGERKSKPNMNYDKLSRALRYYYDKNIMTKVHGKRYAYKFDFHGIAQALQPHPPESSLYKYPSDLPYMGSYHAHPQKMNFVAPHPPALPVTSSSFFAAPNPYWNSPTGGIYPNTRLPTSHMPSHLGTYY
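His-tagged ERG Ets domain (1 uM in the protein solution; 300mM KCl, 50mM Tris-HCl, 1mM EDTA, 1mM DTT, pH 7.5) received compound, then a probe mix of 5 nM fluorescein-DNA and 100nM Texas-615-DNA. Fluorescence polarization was read for both dyes.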
A549 tox = counter-screen for Nrf2 inhibitors: cytotoxicity in A549 cells | A549 ARE-Fluc cells, CellTiter-Fluor viability, 18-24 h | Potency, µM (doses to about 46 µM), for inactives: top-dose activity change, negative = cytotoxicity, actives largely listed as inhibitors | 390,000 compounds, 0.16% hits | AID 504648; further: potency means the concentration at half of the fitted maximal effect; on the % scale 0 is the no-effect control and ±100 the full control effect
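Cytotoxicity counterscreen: CellTiter-Fluor fluorescence was measured in A549 ARE_Fluc cells after 18-24 h of compound exposure in a concentration series. The subsequent BugLite luminescent read reports ARE-luciferase activity.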
Active calls of the source: *; ? = inconclusive; nt = no result shown; [ ] = another dose, or the depositor's remark. Unless noted, the call rests on the fitted dose curve; in most records, active means well fitted curve in the direction sought with a large enough effect; inconclusive means small, poorly fitted or top-dose-only effect, or another doubt; inactive means no such curve, though single readings can be large; an effect the other way counts as inactive or inconclusive.

SMILES	Nrf2 ARE act	12-LOX inh	Nrf2 inh	LDHA block	ERG-DNA inh	A549 tox
N/C(=N\OC(=O)c1ccco1)c1cccc([N+](=O)[O-])c1	14µM*	1%	?	0	12%	1%
Brc1ccccc1OCCCCn1cnc2ccccc21	6%	?	7.3µM*	-4	-10%	-22%
S=C(NCc1ccccn1)NN=Cc1ccccn1	-1%	?	15µM*	-8	nt	?
Oc1ccc(/C=C/c2nc(-c3ccccc3O)n(-c3ccccc3)n2)cc1	4%	-6%	7.3µM*	1	-1%	?
CC(=O)Oc1ccc2c(C)cc(=O)oc2c1C(=O)c1ccccc1	-1%	-20%	16%	-35*	4%	1%
O=C(CN1C(=O)c2ccccc2S1(=O)=O)c1ccc(-c2ccc(Br)cc2)cc1	nt	-3%	nt	1	nt	nt
Oc1ccc(/C=N/N(c2ccccc2)c2ccccc2)c(O)c1O	nt	11µM*	nt	nt	nt	nt
COc1ccc(CCC(=O)Nc2cccc(S(=O)(=O)N3CCCCCC3)c2)cc1	0%	9%	21µM*	-16	-1%	-10%
Cc1ccc(NS(=O)(=O)c2cc([N+](=O)[O-])ccc2N/N=C/c2ccc(-c3ccccc3)cc2)c(C)c1	nt	15%	nt	-4	nt	nt
COc1ccc(CNc2ncc(-c3ccccc3)n2C)cc1	3%	?	-10%	-21	1%	-6%
CN(c1ccccc1)P(=O)(N(C)c1ccccc1)N(C)c1ccccc1	0%	-1%	16µM*	-4	4%	?
COc1cccc(/C=C/C(=O)OCc2ccc(C#N)cc2)c1OC	nt	1%	nt	0	nt	nt
O[C@@H]1C[C@@H](c2nc(Cc3ccc(F)cc3Cl)no2)N(Cc2ccco2)C1	nt	25µM*	nt	nt	nt	nt
Cc1ccc(C2CC(=O)N3CN(Cc4ccco4)CSC3=C2C#N)cc1 (configuration not stated)	3%	6.3µM*	9%	27	-5%	nt
Oc1ccc(-c2nc(-c3ccccc3)cs2)cc1	nt	?	nt	-20	nt	nt
CC(OC(=O)c1cccc(NS(C)(=O)=O)c1)C(=O)Nc1ccc2c(c1)OCO2 (configuration not stated)	0%	-6%	23µM*	-4	-3%[15.4 µM]	-6%
Cn1nc(C(C)(C)C)cc1C(=O)NNC(=O)c1ccc(C(F)(F)F)cc1	2%	140%	21µM*	-6	13%	13%
COc1ccc(C(=O)c2sc(Nc3cccc(Cl)c3)nc2N)cc1	nt	?	nt	13	nt	nt
COc1cccc(-c2nn(C)c3sc(C(=O)Nc4ccc5c(c4)OCCO5)cc23)c1	8%	nt	-24%	-1	-1%	-25%
COc1cc(/C=N/Nc2ccccn2)ccc1O	8.9µM*	17%	?	11	8%	-4%
CC(C)Oc1cccc(C(=O)NC(=S)Nc2cccc(C(F)(F)F)c2)c1	3%	?	nt	5	9%	?
Cc1cc2c(cc1NC(=O)c1ccccc1Cl)n(C)c(=O)c(=O)n2C	21%	0%	?	-2	1%	-1%
O=[N+]([O-])c1c(NCCO)cc(N2CCC3(CC2)OCCO3)c2nonc12	0%	?	-18%	-6	-11%	9.2µM*
